Experimental data taken from PMC8222333, “AsCas12a ultra nuclease facilitates the rapid generation of therapeutic cell medicines”.
Residue numbers refer to the chain shown, from its start.

B1: TGAC (dsDNA)
DNA 1: GCTATCTAGTGCTCAGTACGCACTGTGACAGGAAACTTCTGGCAGGACCAGGTCATGAGATCGGAAGAGCACACGTCTGAACTCCAGTCA
DNA 2: TGACTGGAGTTCAGACGTGTGCTCTTCCGATCTCATGACCTGGTCCTGCCAGAAGTTTCCTGTCACAGTGCGTACTGAGCACTAGATAGC
RNA: AAUUUCUACUCUUGUAGAUAGGAAACUUCUGGCAGGACC
B2: TGAG (dsDNA)
DNA 1: B1 DNA 1 with C29G
DNA 2: B1 DNA 2 with G62C
RNA: B1 RNA
B3: TGAT (dsDNA)
DNA 1: B1 DNA 1 with C29T
DNA 2: B1 DNA 2 with G62A
RNA: B1 RNA
B4: TGCG (dsDNA)
DNA 1: B1 DNA 1 with A28C, C29G
DNA 2: B1 DNA 2 with G62C, T63G
RNA: B1 RNA
B5: TGCT (dsDNA)
DNA 1: B1 DNA 1 with A28C, C29T
DNA 2: B1 DNA 2 with G62A, T63G
RNA: B1 RNA
B6: TGGC (dsDNA)
DNA 1: B1 DNA 1 with A28G
DNA 2: B1 DNA 2 with T63C
RNA: B1 RNA
B7: TGGG (dsDNA)
DNA 1: B1 DNA 1 with A28G, C29G
DNA 2: B1 DNA 2 with G62C, T63C
RNA: B1 RNA
B8: AAGC (dsDNA)
DNA 1: B1 DNA 1 with T26A, G27A, A28G
DNA 2: B1 DNA 2 with T63C, C64T, A65T
RNA: B1 RNA
B9: ACGC (dsDNA)
DNA 1: B1 DNA 1 with T26A, G27C, A28G
DNA 2: B1 DNA 2 with T63C, C64G, A65T
RNA: B1 RNA
B10: GCGG (dsDNA)
DNA 1: B1 DNA 1 with T26G, G27C, A28G, C29G
DNA 2: B1 DNA 2 with G62C, T63C, C64G, A65C
RNA: B1 RNA
B11: GTAC (dsDNA)
DNA 1: B1 DNA 1 with T26G, G27T
DNA 2: B1 DNA 2 with C64A, A65C
RNA: B1 RNA

Tests used:
Assay in all cases: Spec-seq (native PAGE EMSA with sequencing of bound and unbound); 25 mM Tris-HCl pH 7.4, 150 mM KCl, 5 mM MgCl2, 10% glycerol, 1 mM DTT, 40 ng/uL salmon sperm DNA; 400 nM Cas12a, 480 nM crRNA, 50 nM library, 37 C 1 h; native PAGE at room temperature; high values mean tight binding
Settings in all cases: protein: recombinant
[1] = molecular target: dAsCas12a S542R (Acidaminococcus sp., UniProt U2UMQ6 1-1307, S542R;D908A;E993A;D1235A)
[2] = molecular target: d-enCas12a (Acidaminococcus sp., UniProt U2UMQ6 1-1307, E174R;S542R;K548R;D908A;E993A;D1235A)
[3] = molecular target: d-enCas12a-Ultra (Acidaminococcus sp., UniProt U2UMQ6 1-1307, E174R;S542R;K548R;M537R;F870L;D908A;E993A;D1235A)
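Note: relative affinity from the bound to unbound sequence frequency ratio in Spec-seq.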

Binder | binding signal [1] [lnKA] | binding signal [2] [lnKA] | binding signal [3] [lnKA]
B1 | -8.67 | -5.25 | -2.74
B2 | -8.4 | -5.65 | -3.4
B3 | -8.47 | -5.85 | -3.37
B4 | -8.2 | -3.38 | -0.977
B5 | -8.2 | -4 | -1.2
B6 | -8.19 | -5.4 | -3.03
B7 | -8.57 | -5.93 | -3.42
B8 | – | -5.85 | -3.34
B9 | – | -5.66 | -3.42
B10 | – | -5.85 | -3.63
B11 | – | -5 | -1.95
